The structures appear in SMILES notation.

This experiment concerns the target Glucose transporter (Leishmania mexicana) (UniProt O61059). The experiment in a line: ST_JUDE_LEISH: Cytotoxicity at 2uM final concentration against transgenic Leishmania Mexicana promastigotes LmGT2 that are glucose transport deficient and complemented with the L. Mexicana glucose transporter 2. Activity is measured by DNA content using SYBR green in vitro. It counts as functional.
For `COc1cc2nc(NCc3cccc(CNC(=O)c4ccc(-c5ccc(C(C)=O)cc5)cc4)c3)nc(N)c2cc1OC`, the inhibition (usually the relative decrease from the control value, in per cent) was 0.66%.
With `Cc1cc(N[C@@H](CC(C)C)C(=O)NCCc2ccccc2)nc(NCC2CCCCC2)n1` the figure was 3.37%.
As to `COc1cc(OC)cc(-c2nn(-c3ccc([N+](=O)[O-])cc3Cl)c(=S)n2CC2CCCO2)c1` (stereo not drawn), the inhibition was found to be 2.53%.
With `Nc1ncnc2occ(-c3ccc(NC(=O)Nc4cc(C(F)(F)F)ccc4F)cc3)c12` the figure was -2.03%; with `COc1ccc(C(=O)C2CC2CN(C)CC(O)c2cc(C)c(OC)cc2C)cc1` (stereo not drawn), 6.57%.
With `O=c1cc(NCCCNC2CCCc3c2ccc2ccccc32)[nH]c2ccccc12` (stereo not drawn) the figure was 2.74%.
Turning to `O=C(/C=C/c1ccc(Cl)c(Cl)c1)NCCCCCN1CCC(NC(=O)Nc2ccc(OC(F)F)cc2)CC1`, the inhibition was 5.2%.
With `CN(C)c1ccc(OCCCCCCOc2ccccc2)cc1` the figure was 1.98%; with `CC(C)c1ccc(NC(S)=NN=Cc2ccccn2)cc1`, 86.1%; with `Cc1cc(Nc2ccnc(-c3ccc(Cl)cc3)n2)ccn1`, 8.52%.
As for `N#Cc1c(N)nc(SCC(=O)Nc2cc(C(F)(F)F)ccc2Cl)c(C#N)c1-c1cccs1`, the figure is 0.5%.
As for `Cc1ccn2cc(-c3ccc(NC(=O)c4ccc(Br)o4)cc3)nc2c1`, the figure is 0.61%.
As for `COc1ccc2ccccc2c1CON1C(=N)N=C(N)NC1(C)C`, the inhibition is 1.5%.
With `c1ccc(-c2nc(Nc3nc4ccccc4[nH]3)[nH]c2-c2ccccc2)cc1`, the inhibition stood at 4.43%.
Regarding `COc1ccccc1CCNc1nccc(N[C@@H](Cc2ccccc2)C(=O)NCc2cccs2)n1`, the inhibition was -0.08%.
As for `Cc1ccccc1NC(=S)NC1CCN(CCCCCNC(=O)/C=C/c2ccc(Cl)c(Cl)c2)CC1`, the inhibition was 2.71%.
Regarding `CN1CCCN(Cc2ccc(-c3ccc(NC(=O)c4cccc(C#N)c4)cc3)cc2)CC1`, the inhibition came out at 0.78%.
On to `Cc1nn(CCOC(=O)NC(NCC2COc3ccccc3O2)C(Cl)(Cl)Cl)cc1[N+](=O)[O-]` (stereo not drawn), for which the inhibition was -1.73%.
As for `CCOc1cccc(C(=O)Nc2cccc(CN3CCCN(Cc4ccc(O)cc4)CC3)c2)c1`, the figure is 5.38%; as for `COc1ccc2nccc(N3CCC(CCNCc4ccc5c(n4)NC(=O)CO5)CC3)c2c1`, -0.63%.
On to `O=C(NCC1CCC1)c1cnc(Nc2cccc(Cl)c2)nc1N1CCC1`, for which the inhibition worked out at 12.4%.
Take `COc1cccc(CNC(=O)c2ccnc(-c3cccc(CN(C)C4CCN(C)CC4)c3)c2)c1`: the inhibition came to 1.78%.
As for `Cc1cnc(-c2ccc(NC(=O)c3coc4ccc(N5CC(C)N(C)C(C)C5)cc34)cc2)o1` (stereo not drawn), the inhibition was 0.74%.
